Measurements: PubChem BioAssay (NCI)
This is part of a sample that, as a whole, favours compounds with a hit. Of some 83,000 tested, about 20% had one in any assay.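 Interpretation: 100, growth as untreated; towards 0, rising growth inhibition; 0, no net growth; 0 to -100, cell death. Compounds scoring below 10 were considered active.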 Values without a mark were called inactive. Active and inactive are the calls of the source.

Tests used:
Experiment in all cases: NCI-60 one-dose screen, 48 h (100 = growth as untreated, 0 = no growth, -100 = all killed)
Details in all cases: 10 µM unless noted
SR leukemia = system: SR leukemia
RPMI-8226 leukemia = system: RPMI-8226 leukemia
OVCAR-8 ovarian = system: OVCAR-8 ovarian
OVCAR-5 ovarian = system: OVCAR-5 ovarian
OVCAR-4 ovarian = system: OVCAR-4 ovarian
SK-OV-3 ovarian = system: SK-OV-3 ovarian
IGROV1 ovarian = system: IGROV1 ovarian
OVCAR-3 ovarian = system: OVCAR-3 ovarian
HS 578T breast = system: HS 578T breast
NCI/ADR-RES ovarian = system: NCI/ADR-RES ovarian
T-47D breast = system: T-47D breast
BT-549 breast = system: BT-549 breast
MDA-MB-435 melanoma = system: MDA-MB-435 melanoma
SW-620 colon = system: SW-620 colon
HCT-116 colon = system: HCT-116 colon
HCC-2998 colon = system: HCC-2998 colon
KM12 colon = system: KM12 colon
MDA-MB-468 breast = system: MDA-MB-468 breast
MCF7 breast = system: MCF7 breast

Compound | growth (SR leukemia) | growth (RPMI-8226 leukemia) | growth (OVCAR-8 ovarian) | growth (OVCAR-5 ovarian) | growth (OVCAR-4 ovarian) | growth (SK-OV-3 ovarian) | growth (IGROV1 ovarian) | growth (OVCAR-3 ovarian) | growth (HS 578T breast) | growth (NCI/ADR-RES ovarian) | growth (T-47D breast) | growth (BT-549 breast) | growth (MDA-MB-435 melanoma) | growth (SW-620 colon) | growth (HCT-116 colon) | growth (HCC-2998 colon) | growth (KM12 colon) | growth (MDA-MB-468 breast) | growth (MCF7 breast)
O=c1[nH]c(=O)c2c(-c3cc4ccccc4oc3=O)ccnc2[nH]1 | 71.8% | 95% | 61.6% | 111% | 88.3% | 71.2% | 79.4% | 98.9% | 70.4% | 86.9% | 74.2% | 70.2% | 101% | 98.9% | 88.3% | 98.8% | 95.4% | 57.9% | 
Brc1ccc(N/N=C/c2c[nH]c3ccc(Br)cc23)nc1 | -26.2% (active) | -17.2% (active) | 3.48% (active) | -25.8% (active) | 19.6% | -12.7% (active) | -25.6% (active) | -2.41% (active) | -17.2% (active) | -24.5% (active) | 1.46% (active) | -22.6% (active) | -25% (active) | -71.3% (active) | -72.9% (active) | -94% (active) | -57% (active) | -63.5% (active) | 
CCCCSc1nc(Nc2ccc(S(N)(=O)=O)cc2)c(C#N)c(-c2cc(OC)c(OC)c(OC)c2)n1 | 8.85% (active) | 10.7% | 31.5% | 53.7% | 40.2% | 105% | 46.8% | 49.8% | 67.8% | 32.5% | 15.2% | 44.3% | 33% | 48.6% | 21.8% | 65% | 26.6% | 61.2% | 
NS(=O)(=O)c1ccc(CCNC(=O)CSc2ccc(-c3ccc(Br)cc3)nn2)cc1 | 55.9% | 40.1% | 64.6% | 94.9% | 49.3% | 73% | 72.1% | 91% | 73.1% | 102% | 41.2% | 39.5% | 59.1% | 72.2% | 21.3% | 92.5% | 66.4% | 20.8% | 
COc1ccc(-c2nc(SC(C)C)nc(NCCc3c[nH]c4ccccc34)c2C#N)cc1 | 2.63% (active) | 16.3% | 66.5% | 65.4% | 57.1% | 72% | 94.3% | 63.8% |  | 32.5% | 6.31% (active) | 63% | 53.4% | 32.9% | 7.04% (active) | 32.5% | 25.5% | 30.1% | 7.2% (active)
Cn1cc(-c2nc(N)nnc2-c2c[nH]c3ccc(F)cc23)c2cccnc21 | 17.8% | 44.7% | 50.3% | 80.2% | 70.7% | 41.3% | 22.3% | 60.7% |  | 52.1% | 19.4% | 38% | 49.6% | 46.7% | 43.2% | 72.8% | 60.9% | 7.74% (active) | 21.2%
Cn1cc(-c2cc3nc(-c4cn(C)c5ncccc45)cc(N)n3n2)c2cc(Cl)ccc21 | -54.7% (active) | -13.9% (active) | -41.4% (active) | 0.37% (active) | -16.5% (active) | -67.7% (active) | -82.7% (active) | -75% (active) | -29.7% (active) | -43.6% (active) | -70.9% (active) | -94.6% (active) | -81.1% (active) | -86.3% (active) | -94.4% (active) | -97.8% (active) | -37.2% (active) | -95.5% (active) | 
Cn1cc(-c2cc(N)n3nc(-c4cn(C)c5ncccc45)cc3n2)c2cccnc21 | 51.1% | 54.3% | 61.3% | 92.8% | 71.4% | 99.8% | 98% | 96.7% | 89.2% | 68.6% | 89% | 62.5% | 92.9% | 71.7% | 62.7% | -55.5% (active) | 87.8% | 45% | 
CCCCNC(=S)Nc1ccc(OCc2nc3ccccc3[nH]2)cc1 | 53.7% | 58.8% | 59.3% | 86% | 57.2% | 113% | 78.6% | 60.3% |  | 65.9% | 45.3% | 65.9% | 49.6% | 91.5% | 63.7% | 59.6% | 1.01% (active) | 69.6% | 46.5%
COc1ccc(-c2ccc(SCC(=O)NCCc3ccc(S(N)(=O)=O)cc3)nn2)cc1 | 63.9% | 49.6% | 88.8% | 102% | 77.2% | 71.1% | 82% | 121% | 89.8% | 100% | 51% | 60.5% | 92.2% | 103% | 70.4% |  | 96.3% | 33.9% | 
CC12CC[C@@H]3[C@]4(C)COC(c5cn[nH]c5-c5cccc(Br)c5)O[C@@H]4CC[C@@]3(C)[C@@H]1CC(C1=CCOC1=O)O2 (some centres undefined) | 28% | 13.2% | 31% | 76.8% | 25.4% | 53.8% | 48.7% | 40.6% | 51.5% | 25.3% | 17.7% | -3.03% (active) | 36.1% | 48.5% | 15.3% | 35.6% | 13.5% | 17.4% | 
C=C1CC[C@@H]2[C@]3(C)COC(c4cn[nH]c4-c4ccc(Br)cc4)O[C@@H]3CC[C@@]2(C)[C@@H]1C/C=C1/C(=O)OCC1O (some centres undefined) | 3.62% (active) | 3.94% (active) | -9.48% (active) | -75.9% (active) | 8.76% (active) | -31.8% (active) | -44.9% (active) | -78.9% (active) | 19.1% | -40% (active) | 12.2% | -96.6% (active) | -64.4% (active) | -70.5% (active) | -93.5% (active) | -98% (active) | -64.3% (active) | -85.9% (active) | 
N#Cc1ccc(C(=O)Nn2c(N)cc3ccccc3c2=O)cc1 | 76% | 86.5% | 98.1% | 103% | 97.4% | 85.8% | 92.9% | 105% |  | 98.3% | 54.3% | 85.4% | 107% |  | 81.7% | 108% | 103% | 76.4% | 39.3%
CC12CC[C@@H]3[C@]4(C)COC(c5cn[nH]c5-c5ccc(Br)cc5)O[C@@H]4CC[C@@]3(C)[C@@H]1CC(C1=CCOC1=O)O2 (some centres undefined) | 40.6% | 24.9% | 62.6% | 81.5% | 36.1% | 73.5% | 50.3% | 56% |  | 51.9% | 16.3% | 21.7% | 51.8% | 62.1% | 23.4% | 55.8% | 39% | 9.94% (active) | 
O=C(/C=C/c1cccc(OCc2ccc(F)cc2)c1)c1nc2ccccc2[nH]1 | -44% (active) | -50.4% (active) | 83.2% | 122% | 62.5% | 92.9% | 93.5% | 68.2% |  | 72.5% | 22.1% | 16% | 68.8% |  | -24.9% (active) | 26.6% | 13.6% | 8.37% (active) | 3.5% (active)
C#CCOc1cc(N(CC)CC)ccc1C(C(=O)NC(C)(C)C)N(C(=O)C1CCc2cc(F)ccc2O1)c1cc(C)cc(C)c1 (centres undefined) | 20.4% | 17.6% | 34.1% | 49.7% | 36.8% | 46.7% | 61.9% | 30.5% |  | 41.9% | 18.8% | 43.1% | 47.1% | 36.4% | 11.4% | 54.6% | 25.9% | 24.3% | 14.9%
